These results are taken from the supplement of paper PMC8866396.

The test system of one assay is IL-6-GFP PC-9GR. In words: cell viability (CCK-8 OD) relative to DMSO control (fraction of control); higher = more viable cells. Particulars: compound concentration: 10 uM; treatment time: 48 h. The essentials: (§1)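 PC-9 and PC-9GR lung cancer cells overexpressing IL-6-GFP from a lentiviral construct were plated at 3000 cells/well in 96-well plates. Each compound from a purchased 510-compound library was added at a final 10 μM for 48 h, with a parallel plate set used for GFP imaging. Viability was measured by CCK-8 absorbance and expressed as each well's optical density divided by the vehicle (DMSO) control well, from two independent replicates.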

The subject of another assay is IL-6-GFP PC-9. Described as above. Particulars: compound concentration: 10 uM; treatment time: 48 h. In outline:
as §1

± gives the standard deviation of the averaged measurements.

For `CCOC(=O)c1c(N)sc2c1CCN(Cc1ccccc1)C2.Cl` [Tinoridine hydrochloride], the cell viability in the assay on IL-6-GFP PC-9GR turned out to be 1.12 ± 0.27; in the assay on IL-6-GFP PC-9, 1.12 ± 0.061.
For the compound `C=C1C(=O)OC2C1CCC(=C)C1CCC(=C)C12` (configuration not stated) [Dehydrocostus Lactone], the cell viability in the assay with IL-6-GFP PC-9GR was 0.75 ± 0.052; in the assay with IL-6-GFP PC-9, 0.808 ± 0.077.
`CS(=O)(=O)O.Cc1ccc(NC(=O)c2ccc(CN3CCN(C)CC3)cc2)cc1Nc1nccc(-c2cccnc2)n1` [Imatinib Mesylate (STI571)]: the cell viability in the assay with IL-6-GFP PC-9GR was found to be 1.26 ± 0.07; with IL-6-GFP PC-9 it was 1.1 ± 0.1.
`CCCCC(CC)CN1CN(CC(CC)CCCC)CC(C)(N)C1` (configuration not stated) [Hexetidine]: the figures for the cell viability with IL-6-GFP PC-9GR and in the assay on IL-6-GFP PC-9 were 1.58 ± 0.49 and 1.15 ± 0.07, respectively.
Consider `Cc1ccc(Nc2c(F)cccc2Cl)c(CC(=O)O)c1` [Lumiracoxib], for which the cell viability in the assay with IL-6-GFP PC-9GR is 0.626 ± 0.15; in the assay with IL-6-GFP PC-9 it was 0.853 ± 0.29.
For `CCCCCCCCCCCCCCCCCCOP(=O)([O-])OC1CC[N+](C)(C)CC1` [Perifosine (KRX-0401)], the results for the cell viability in the assay with IL-6-GFP PC-9GR and in the assay on IL-6-GFP PC-9 were 0.943 ± 0.084 and 0.786 ± 0.059, respectively.
As to `CC1(C(=O)O)CCC2(C)CCC3(C)C(=CC(=O)C4C5(C)CCC(OC6OC(C(=O)O)C(O)C(O)C6OC6OC(C(=O)O)C(O)C(O)C6O)C(C)(C)C5CCC43C)C2C1` (configuration not stated) [Glycyrrhizin (Glycyrrhizic Acid)], the cell viability was found to be 1.47 ± 0.11 in the assay with IL-6-GFP PC-9GR and 1.29 ± 0.022 in the assay with IL-6-GFP PC-9.
With `Nc1nc(=O)c2c(CCc3ccc(C(=O)NC(CCC(=O)[O-])C(=O)[O-])cc3)c[nH]c2[nH]1.[Na+].[Na+]` (configuration not stated) [Pemetrexed], the cell viability with IL-6-GFP PC-9GR was found to be 0.483 ± 0.064; in the assay on IL-6-GFP PC-9 it was 0.635 ± 0.1.
For the compound `CC12CCC(CC1)C(C)(C)O2` [Eucalyptol], the cell viability in the assay on IL-6-GFP PC-9GR turned out to be 1.29 ± 0.37; in the assay with IL-6-GFP PC-9, 1.33 ± 0.048.
On to `O=c1ccc2ccc(O)c(O)c2o1` [Daphnetin], for which the figures for the cell viability with IL-6-GFP PC-9GR and in the assay with IL-6-GFP PC-9 were 1.303 ± 0.0056 and 1.17 ± 0.18, respectively.
As for `COc1c(OC2OC(CO)C(O)C(O)C2O)cc2c(c1OC)-c1ccc(SC)c(=O)cc1C(NC(C)=O)CC2` (configuration not stated) [Thiocolchicoside], the cell viability in the assay with IL-6-GFP PC-9GR amounted to 1.18 ± 0.26; in the assay with IL-6-GFP PC-9, 1.2 ± 0.12.
